The source of these data is PubChem BioAssay AID720485 (Milwaukee Institute for Drug Discovery, 2013).

This is one part of the list. Values without a mark were called inactive. Calls of active or inactive are those of the source.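 The calls were made as follows: active = percent inhibition of 50% or more; inactive = the rest.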

For orientation: inhibition means how much of the control response was suppressed.

The subject of the experiment is Hepatitis C virus NS3 helicase. Kind of experiment: HCV NS3 helicase inhibitors, retest, confirmation, biochemical, fluorescence polarization, ChemBridge library (AID 720485). The conditions noted are these: NS3h binding to Cy5-dT15 DNA, at 100 µM, stronger effect = higher value. In general terms: Polarisation of emitted light reports the rotation of a fluorescent probe.
Regarding `COc1ccc(N2C(=O)C=CC2=O)c([N+](=O)[O-])c1`, the inhibition was 65.8% (active). `C=CCN1C(=O)/C(=C\c2cc(OC)c(O)c([N+](=O)[O-])c2)C(=O)NC1=S`: the inhibition was 37.2%. On to `CC(C)(C)N1C(=O)NC(=O)C(=Cc2cccs2)C1=O`, for which the inhibition is 20.3%. As to `COc1cc(C=C2C(=O)NC(=O)NC2=O)ccc1OCCOc1ccc([N+](=O)[O-])cc1`, the inhibition was 2.33%. For `CCN(CC)c1ccc(C=C2C(=O)N(C)C(=O)N(C)C2=O)c(O)c1` the value was 12.9%; for `CCN(CC)c1ccc(NC(=O)/C(=C\c2ccccc2)NC(C)=O)cc1`, 23.5%; for `N#Cc1c(N)nc2sc(C(=O)Nc3ccccc3)c(N)c2c1-c1ccco1`, 4.44%. Then `COc1ccc(C(=O)Oc2ccc3oc(=O)cc(C)c3c2)cc1OC`, with 0.212%; and `O=c1c2c(nc3cc(-c4cccc(F)c4)[nH]n13)CCS2`, with 41.5%. Then `Cc1ccc(C(=O)C[n+]2cc(-c3ccccc3)n3c2CCCCC3)cc1`, with 0.212%.

`O=C1NC(=O)C(=Cc2cc([N+](=O)[O-])cc(Br)c2O)C(=O)N1`: the inhibition was 19.3%. For `O=C(NC(=S)Nc1ccc(-c2nc3cc(Cl)ccc3o2)cc1)c1ccco1` the value was 11.8%; for `Cc1ccc(C(=O)NCCNc2ccc([N+](=O)[O-])cc2)cc1`, 16.1%; for `COc1cc(/C(O)=C(\C#N)c2nc3ccccc3n2C)cc(OC)c1OC`, 7.62%. For `CCOc1ccc(C=C2C(=O)NC(=O)NC2=O)cc1Cl` the value was 16.1%.
